From PubChem BioAssay
IL-1B inflam inh – blocks inflammasome-driven IL-1 beta release; THP-1 LPS/ATP IL-1B secretion, AlphaLISA, 16 h; active compounds read low; activity change, % at 57.5 µM; 360,000 tested, 4.7% active; in the data active means activity change below about -50%; inconclusive means mostly about -30% to -49%
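Secreted IL-1B measured by AlphaLISA bead assay after 16 h compound exposure of THP-1 cells; compounds (final up to 57.5 uM) added 1 h before LPS (250 ng/mL) and ATP (1.25 mM) stimulation; lower signal means less secretion.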
TDP1 cell CPT – DT40-hTDP1 cell growth loss with CPT. chicken DT40 Tdp1-/-;hTDP1 cells + 20 nM CPT, ATP luminescence, 48 h. 420,000 tested, 12% active. Potency, µM (highest dose often 46.2 µM), inactives show at the top dose activity change, negative = growth inhibition, usual class: inhibitors; further: potency means the concentration at half of the fitted maximal effect; nearly all actives have a fitted effect of over 55% in size
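Cell growth measured by CellTiter-Glo luminescence after a minimum 48 h, 37 C compound exposure with 20 nM CPT in Tdp1-knockout DT40 cells stably expressing hTDP1, seeded 400/well; qHTS titration format.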
HT1080-NT tox – kills 2HG-producing HT-1080-NT fibrosarcoma cells; HT-1080-NT fibrosarcoma viability, CellTiter-Glo ATP luminescence, 48 h; Potency, µM (highest dose often 46.1 µM), inactives show at the highest dose activity, negative = less viability, most hits filed as cytotoxic; 360,000 tested, 1.6% active; AID 686970;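 further: NT is the 2HG producing partner of a matched IDH1 knockdown line; potency means the concentration at half of the fitted maximal effect; 0% = DMSO-treated cells and -100% = media-only wells without cells; nearly all actives have a fitted effect of over 55% in size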
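HT-1080-NT fibrosarcoma cells (2HG-overproducing), 750 cells/well in RPMI with 5% FBS, dosed after 2 h and incubated 48 h at 37C. CellTiter-Glo luminescence normalized to DMSO and no-cell wells; concentration-response curves fitted and classed.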
HT1080 IDH1KD tx – toxicity to HT-1080 IDH1 knockdown cells (counter line) | HT-1080 IDH1 knockdown viability, ATP luminescence, 48 h | AID 686971 | Potency, µM (highest dose often 46.1 µM), for the others: top-dose activity, negative = toxicity, most hits filed as cytotoxic | 360,000 tested, 2% active;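 further: potency means the concentration at half of the fitted maximal effect; 0% = DMSO wells and -100% = cell-free medium wells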
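IDH1KD HT-1080 cells, 750/well, RPMI + 5% FBS; compound pinned after 2 h settling; 48 h, 37 °C; CellTiter-Glo luminescence; % activity normalised to DMSO and no-cell wells; curves fitted, classed by r2 and efficacy.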
TDP1 cell noCPT – qHTS for Inhibitors of human tyrosyl-DNA phosphodiesterase 1 (TDP1): qHTS in cells in absence of CPT. DT40 Tdp1-/- hTDP1 cells, no CPT, ATP luminescence, 48 h. Potency, µM (series often up to 46.2 µM), inactives show at the top dose activity change, negative = growth inhibition, hits mostly inhibitors. 420,000 tested, 15% active. AID 686978, 2013; further: potency means the concentration at half of the fitted maximal effect; nearly all actives have a fitted effect of over 55% in size
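Chicken DT40 Tdp1-/- cells stably complemented with human TDP1 were seeded at 400 cells/well with DMSO in place of 20 nM camptothecin. After compound pinning, cells grew at least 48 hr at 37 °C; viability read by CellTiter-Glo luminescence.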
* = called active by the depositor. Most compounds without a hit are left out; they make up all but 19% or so of the library. Unless noted, the call rests on the fitted dose curve; in most records, active means well fitted curve in the direction sought with a large enough effect; inconclusive means small, poorly fitted or top-dose-only effect, or another doubt; inactive means no such curve, though single readings can be large; an effect the other way counts as inactive or inconclusive. Unless noted, on the % scale 0 is the no-effect control and ±100 the full control effect.

Results for COC(=O)c1cc(NC(=O)c2ccccc2)c(=O)oc1C ?
IL-1B inflam inh: -4; TDP1 cell CPT: 8%; HT1080-NT tox: -10%; HT1080 IDH1KD tx: -12%; TDP1 cell noCPT: -17%

What do the screens show for `C/C(=N\Nc1ccc(S(=O)(=O)N2CCCCC2)cn1)c1cccc(Br)c1`?
IL-1B inflam inh: -17; TDP1 cell CPT: inconclusive; HT1080-NT tox: inconclusive; HT1080 IDH1KD tx: inconclusive; TDP1 cell noCPT: 3.3µM*

What do the screens show for `Cc1ccc(N(CC(=O)Nc2cccc(C)c2)S(=O)(=O)c2cccc3nonc23)cc1`?
IL-1B inflam inh: -18; TDP1 cell CPT: 13%; HT1080-NT tox: -23%; HT1080 IDH1KD tx: -17%; TDP1 cell noCPT: 11%

How did CCS(=O)(=O)N1CCCC(C(=O)NC2CCC(C)CC2)C1 (centres undefined) do in these assays?
IL-1B inflam inh: 13; TDP1 cell CPT: -9%; HT1080-NT tox: 1%; HT1080 IDH1KD tx: 3%; TDP1 cell noCPT: -1%

Results for Cc1ccc(CN2CCC(C)(Oc3ccc(Cl)cc3)C2)cc1 (centres undefined) ?
IL-1B inflam inh: -9; TDP1 cell CPT: inconclusive; HT1080-NT tox: -23%; HT1080 IDH1KD tx: -7%; TDP1 cell noCPT: inconclusive

How did CC(C)(C)c1ccc(C(=O)N2CCCN(C(=O)c3ccc(C(C)(C)C)cc3)CC2)cc1 do in these assays?
IL-1B inflam inh: 0; TDP1 cell CPT: inconclusive; HT1080-NT tox: 16%; HT1080 IDH1KD tx: 20%; TDP1 cell noCPT: 13µM*

How did CCOc1ccccc1NC(=O)c1ccccc1NS(C)(=O)=O do in these assays?
IL-1B inflam inh: -4; TDP1 cell CPT: -18%; HT1080-NT tox: 0%; HT1080 IDH1KD tx: 11%; TDP1 cell noCPT: inconclusive

How did NS(=O)(=O)c1ccc(N2C(=O)CCCC2=O)cc1 do in these assays?
IL-1B inflam inh: 6; TDP1 cell CPT: -2%; HT1080-NT tox: 19%; HT1080 IDH1KD tx: 14%; TDP1 cell noCPT: 12%

How did CCN(CC)S(=O)(=O)c1cccc(NC(=O)COC(=O)C2COc3ccccc3O2)c1 (centres undefined) do in these assays?
IL-1B inflam inh: 10; TDP1 cell CPT: -9%; HT1080-NT tox: 14%; HT1080 IDH1KD tx: 19%; TDP1 cell noCPT: -4%

How did O=C1OCCN1C(=O)[C@H]1[C@H](c2ccc([N+](=O)[O-])cc2)C(c2ccc(F)cc2)=NN1c1ccc(Br)cc1 do in these assays?
IL-1B inflam inh: inconclusive; TDP1 cell CPT: inconclusive; HT1080-NT tox: -19%; HT1080 IDH1KD tx: inconclusive; TDP1 cell noCPT: 15µM*

Results for O=c1cc(-c2ccsc2)oc2cc(-c3ccc4c(c3)OCO4)ccc12 ?
IL-1B inflam inh: 1; TDP1 cell CPT: 18µM*; HT1080-NT tox: 9%; HT1080 IDH1KD tx: 14%; TDP1 cell noCPT: inconclusive

What do the screens show for `CCCn1ncc(CN2CCC(n3nccc3NC(=O)c3ccccc3OC)CC2)c1C`?
IL-1B inflam inh: -1; TDP1 cell CPT: inconclusive; HT1080-NT tox: 17%; HT1080 IDH1KD tx: 15%; TDP1 cell noCPT: -25%

How did COc1ccccc1NC1CCCCC1NS(=O)(=O)c1ccccc1 (centres undefined) do in these assays?
IL-1B inflam inh: 8; TDP1 cell CPT: inconclusive; HT1080-NT tox: -1%; HT1080 IDH1KD tx: -8%; TDP1 cell noCPT: -24%

Results for CCOc1ccc(/C=C/c2nc(C#N)c(N3CCN(CC)CC3)o2)cc1 ?
TDP1 cell CPT: 6.5µM*; TDP1 cell noCPT: 5.8µM*

Results for CCCc1cc(C(=O)N/N=C/c2cccn2C)cs1 ?
IL-1B inflam inh: -16; TDP1 cell CPT: -24%; HT1080-NT tox: 4%; HT1080 IDH1KD tx: 11%; TDP1 cell noCPT: -19%

How did CNC(=S)N1CCN(CCNC2=CC(=O)CC(C)(C)C2)CC1 do in these assays?
IL-1B inflam inh: 18; TDP1 cell CPT: 5%; HT1080-NT tox: 3%; HT1080 IDH1KD tx: 20%; TDP1 cell noCPT: 14%

How did O=C(Cc1ccccc1)NC1(Cc2ccc(O)cc2)CCCCC1 do in these assays?
IL-1B inflam inh: -21; TDP1 cell CPT: -25%; HT1080-NT tox: -1%; HT1080 IDH1KD tx: -8%; TDP1 cell noCPT: -26%

What do the screens show for `COc1ccc2nc(NC(=O)c3nc(SCc4ccccc4F)ncc3Cl)sc2c1`?
TDP1 cell CPT: 9%; TDP1 cell noCPT: -1%

What do the screens show for `CCOc1ccc(C(=O)Nc2ccc3nc(N4CCN(CC)CC4)cc(C)c3c2)cc1`?
IL-1B inflam inh: inconclusive; TDP1 cell CPT: inconclusive; HT1080-NT tox: -2%; HT1080 IDH1KD tx: -7%; TDP1 cell noCPT: 26µM*

What do the screens show for `CC(C)COc1ccc(C(=O)Nc2scc(-c3ccc(Cl)cc3Cl)c2C(N)=O)cc1`?
IL-1B inflam inh: -3; TDP1 cell CPT: 16µM*; HT1080-NT tox: 18%; HT1080 IDH1KD tx: 8%; TDP1 cell noCPT: 9.2µM*

Results for O=C1N=C(N2CCOCC2)S/C1=C/c1cc2c(cc1[N+](=O)[O-])OCO2 ?
IL-1B inflam inh: -100*; TDP1 cell CPT: 12µM*; HT1080-NT tox: inconclusive; HT1080 IDH1KD tx: inconclusive; TDP1 cell noCPT: 13µM*

How did CCOC(=O)N1CCN(C(=O)c2cc(S(=O)(=O)N3CCCC3)cn2C)CC1 do in these assays?
IL-1B inflam inh: 2; TDP1 cell CPT: -4%; HT1080-NT tox: 7%; HT1080 IDH1KD tx: 9%; TDP1 cell noCPT: 6%

How did O=C(CCn1c2c(c3ccccc31)CCCC2)NNC(=O)c1ccccc1C(=O)O do in these assays?
IL-1B inflam inh: -23; TDP1 cell CPT: -3%; HT1080-NT tox: -20%; HT1080 IDH1KD tx: -27%; TDP1 cell noCPT: 1%

What do the screens show for `CCCCNC(=O)C1(C)CCCCN1C(=O)c1cc2ccccc2s1` (centres undefined)?
IL-1B inflam inh: 8; TDP1 cell CPT: 8.2µM*; HT1080-NT tox: 15%; HT1080 IDH1KD tx: 9%; TDP1 cell noCPT: 15µM*

How did Cc1ccc(Cl)cc1N1CCN(C(=O)c2cccn2-c2nnc(N3CCCC3)s2)CC1 do in these assays?
TDP1 cell CPT: 12µM*; TDP1 cell noCPT: 15µM*

How did Cc1ccn2cc(C(=O)Nc3cccc(C(=O)NC4CC4)c3)nc2c1 do in these assays?
IL-1B inflam inh: -11; TDP1 cell CPT: inconclusive; HT1080-NT tox: -2%; HT1080 IDH1KD tx: -4%; TDP1 cell noCPT: 16µM*

Results for COc1ccc(CCNC(=O)c2nc(SCc3ccc(F)cc3)ncc2Cl)cc1OC ?
TDP1 cell CPT: 21µM*; TDP1 cell noCPT: inconclusive

What do the screens show for `CCOc1ccc2nc(NC(=O)NC3CCCCC3)sc2c1`?
IL-1B inflam inh: -2; TDP1 cell CPT: inconclusive; HT1080-NT tox: 8%; HT1080 IDH1KD tx: 17%; TDP1 cell noCPT: 21µM*

What do the screens show for `COC(=O)c1ccc(OC)c(Cn2c(=O)n(-c3cccc(Cl)c3)c(=O)c3c2c2cc(C)ccc2n3C)c1`?
TDP1 cell CPT: -13%; TDP1 cell noCPT: 1%

Results for COc1ccc(NC(=O)Cn2c(=O)n(CC(=O)NCCc3ccccc3)c(=O)c3ccccc32)cc1 ?
TDP1 cell CPT: -17%; TDP1 cell noCPT: -19%

How did Cc1ccc(N2CCN(C(=O)N3CCOCC3)CC2)c(C)c1 do in these assays?
IL-1B inflam inh: -3; TDP1 cell CPT: -7%; HT1080-NT tox: 1%; HT1080 IDH1KD tx: -7%; TDP1 cell noCPT: inconclusive

How did C#C[C@]1(OC(C)=O)CCC2C3CCC4=CC(=O)CC[C@@H]4C3CC[C@@]21C (some centres undefined) do in these assays?
IL-1B inflam inh: 5; TDP1 cell CPT: inconclusive; HT1080-NT tox: 0%; HT1080 IDH1KD tx: -2%; TDP1 cell noCPT: 23µM*
